± gives the standard deviation of the averaged measurements.
Assays:
MDA-MB-231 [1] = assay: cell viability relative to vehicle unstimulated control (fraction); higher = more viable cells; details: pre-treatment time: 18 h then 24 h IFNg/TNF
MDA-MB-231 [2] = assay: kynurenine production, fold change vs DMSO IFNg/TNF control; higher = more kynurenine produced (less inhibition); details: pre-treatment time: 18 h then 24 h IFNg/TNF
Method in brief: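 Fold change over cytokine-stimulated vehicle wells on the same plate is the measure used for kynurenine production, averaged across duplicate plates in the first screening round. MDA-MB-231 cells, seeded 24 h beforehand at 7 × 10^4/well in 96-well plates, were pre-treated 18 h with each natural product in 0.1% DMSO and stimulated 24 h at 37°C with IFNγ (1 U/ml) and TNF (6.25 ng/ml). Supernatants were read at 492 nm following trichloroacetic acid and p-dimethylaminobenzaldehyde treatment, against 0–100 μM standards.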
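Wherever cell viability relative to vehicle unstimulated control is given: viability of the cells left after supernatant collection, read with Deep Blue dye added for 4 h, as absorbance at 570 nm minus 600 nm.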

SMILES	cell viability (MDA-MB-231 [1])	kynurenine production (MDA-MB-231 [2])
O=c1ccoc2cc(O)cc(O)c12 [5.7-dihydroxychromone] (compound dose: 10 uM)	0.9229 ± 0.0012	0.868 ± 0.023
C=C1C(OC(C)=O)C(OC(C)=O)C(OC(=O)c2cccnc2)C(C)(C)C=CC(C)C(OC(C)=O)C2(O)CC(C)(OC(C)=O)C(OC(=O)c3ccccc3)C2C1OC(C)=O (configuration not stated) [Pepluanin A] (compound dose: 10 uM)	1.11 ± 0.017	0.806 ± 0.06
CC(C)=CCC[C@](C)(O[C@@H]1O[C@H](CO)[C@@H](O)[C@H](O)[C@H]1O)[C@H]1CC[C@]2(C)[C@@H]1[C@H](O)C[C@@H]1[C@@]3(C)CC[C@H](O)C(C)(C)[C@@H]3[C@@H](O)C[C@]12C [Ginsenoside F1] (compound dose: 10 uM)	0.982 ± 0.05	1.13 ± 0.066
C[C@@]12C[C@@]3(O)O[C@@H](O1)[C@]1(COC(=O)c4ccccc4)[C@H]3C[C@@]12O[C@@H]1O[C@H](CO)[C@@H](O)[C@H](O)[C@H]1O [Paeoniflorin] (compound dose: 10 uM)	1.03 ± 0.16	1.34 ± 0.27
CC(=O)O[C@@H]1CC[C@@]2(C)[C@@H](CC[C@]3(C)[C@@H]2[C@H](O)C=C2[C@@H]4[C@@H](C)[C@H](C)CC[C@]4(C)CC[C@]23C)[C@@]1(C)C(=O)O [3-O-Acetyl-11-hydroxy-beta-boswellic acid] (compound dose: 10 uM)	0.8634 ± 0.0022	0.988 ± 0.083
C=C(C)[C@@H]1CC=C(CO)CC1 [Perillyl alcohol] (compound dose: 10 uM)	1.036 ± 0.0039	0.905 ± 0.13

From the supplement of paper PMC13094657
